The record followed here is PubChem BioAssay (Tox21).

Test [1] can be described thus: qHTS assay to identify small molecule agonists of the RXR signaling pathway - cell viability counter screen (AID 1159529). Also: nearly all actives have a fitted effect of over 50% in size. Also: potency is read from the fitted curve at half-maximal effect.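 As to activity change, negative = cytotoxicity: HEK 293T cells carrying an RXR-alpha UAS beta-lactamase reporter; series mostly up to about 77 µM.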 In outline: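 In this parallel viability measure, GeneBLAzer RXR-alpha HEK 293T cells (2% charcoal-stripped FBS) were given a 5 hr preincubation, treated with compounds 16 hr at 37 C, and read by CellTiter-Glo luminescence.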
(qHTS replaces the single test concentration by a dilution series.)

Test [2] can be described thus: qHTS assay to identify small molecule antagonists of the retinoid acid receptor (RAR) signaling pathway - cell viability counter screen (AID 1159551). Also: nearly all actives have a fitted effect of over 35% in size. Also: potency is read from the fitted curve at half-maximal effect. An outline of the steps:
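Luminescent ATP quantitation (CellTiter-Glo) gave cell viability in C3RL4 cells exposed to test chemicals for 6 h at 37 C alongside 1 uM final retinol.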

Test [3] is described as follows: qHTS assay to identify small molecule antagonists of the retinoic acid receptor (RAR) signaling pathway (AID 1159552; also: nearly all actives have a fitted effect of over 50% in size; also: potency is read from the fitted curve at half-maximal effect). In outline:
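C3RL4 RARE-luc cells, overnight plating; retinol 1 uM final added right after compound; 6 hr 37 C; luciferase read at 30 min RT.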

Test [4] in a line: qHTS assay to identify small molecule antagonists of the estrogen related receptor (ERR) signaling pathway from Tox21 library - cell viability counter screen (AID 1224834). Also: nearly all actives have a fitted effect of over 30% in size. Also: potency is read from the fitted curve at half-maximal effect. In outline: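 Fluorescence from CellTiter-Fluor gives the viability read-out, taken 30 min after reagent addition. Before that, ERR cells seeded 6 h earlier were incubated with compounds for 17.5 h at 37 C.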

The target of test [5] is Luciferin 4-monooxygenase (Photinus pyralis) (UniProt P08659). As to the kind of experiment: qHTS assay to identify small molecule inhibitors of firefly luciferase (AID 1224835). Also: nearly all actives have a fitted effect of over 25% in size. Also: potency is read from the fitted curve at half-maximal effect. As to activity change, negative = inhibition: series mostly up to about 120 µM. In outline: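 Inhibition of purified Photinus luciferase is measured by luminescence. Substrate levels (D-luciferin, ATP) sit at their KM values. Each compound is tested in a concentration series.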

Test [6] is described as follows: qHTS assay to identify small molecule agonists of the constitutive androstane receptor (CAR) signaling pathway - cell viability counter screen (AID 1224836). Also: nearly all actives have a fitted effect of over 45% in size. Also: potency is read from the fitted curve at half-maximal effect. As to viability change, negative = cytotoxic: series mostly up to about 92 µM. In outline:
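Using CellTiter-Fluor, viability of HepG2 cells harbouring hCAR and CYP2B6-2.2kb was measured following 23 h incubation with a 15-concentration compound series plus PK11195 (0.75 uM final).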

Test [7] is described as follows: qHTS assay to identify small molecule antagonists of the constitutive androstane receptor (CAR) signaling pathway - cell viability counter screen (AID 1224837). Also: nearly all actives have a fitted effect of over 45% in size. Also: potency is read from the fitted curve at half-maximal effect. As to activity change, negative = cytotoxicity: series mostly up to about 92 µM. An outline of the steps:
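HepG2-CYP2B6-hCAR cells, 2500/well, 4 hr pre-incubation; compound titration, 15 conc.; CITCO 50 nM final; 23 hr, 37 C/5% CO2; CellTiter-Fluor, fluorescence intensity.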

The target of test [8] is Nuclear receptor subfamily 1 group I member 3 (Homo sapiens) (UniProt Q14994). As to the kind of experiment: qHTS assay to identify small molecule antagonists of the constitutive androstane receptor (CAR) signaling pathway (AID 1224838).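 Also: HepG2 cells stably expressing hCAR with CYP2B6 luciferase reporter stimulated by CITCO; nearly all actives have a fitted effect of over 40% in size.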 Also: potency is read from the fitted curve at half-maximal effect. An outline of the steps: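 HepG2-CYP2B6-hCAR cells; 4 h pre-incubation; cpd (15 conc) + CITCO 50 nM final; 24 h, 37 C/5% CO2; ONE-Glo, luminescence.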

Test [9] shares this target. Put plainly: qHTS assay to identify small molecule agonists of the constitutive androstane receptor (CAR) signaling pathway (AID 1224839). Also: nearly all actives have a fitted effect of over 15% in size. Also: potency is read from the fitted curve at half-maximal effect.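 As to activation: HepG2 cells stably carrying human CAR and a CYP2B6 luciferase reporter; series mostly up to about 92 µM.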 In outline:
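Double-stable HepG2 cells (hCAR, CYP2B6-2.2kb) seeded 4 h before compound addition. Exposure 24 h with 0.75 uM PK11195 final. Luciferase detected by ONE-Glo.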

Test [10] has as its target Thyrotropin receptor (Homo sapiens) (UniProt P16473). Put plainly: qHTS assay to identify small molecule agonists of the thyroid stimulating hormone receptor (TSHR) signaling pathway (AID 1224843; calls by dose curve; also: nearly all actives have a fitted effect of over 45% in size). In outline:
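Screening of the Tox21 10K collection used HEK293 cells engineered with TSHR at 800 cells per well. After a 30-min room-temperature compound exposure, HTRF cAMP reagents were added and fluorescence recorded 1 h later.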

Test [11] can be described thus: qHTS assay to identify small molecule antagonists of the estrogen related receptor signaling pathway with the pleiotropic PPARgamma coactivator (PGC) from Tox21 10K library - cell viability counter screen (AID 1224840; active = well fitted cell-killing curve with a large enough effect in the repeat runs, not every such curve was filed as active; also: nearly all actives have a fitted effect of over 40% in size; also: potency is read from the fitted curve at half-maximal effect). An outline of the steps: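 PGC/ERR cells, 2,000/well; 6 h pre-incubation 37 C/5% CO2; cpd in DMSO via pin tool; 17.5 h 37 C; CellTiter-Fluor, 30 min; fluorescence.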

Test [12] in a line: qHTS assay to identify small molecule agonists of the estrogen related receptor signaling pathway with the pleiotropic PPARgamma coactivator (PGC) from Tox21 10K library (AID 1224842). Also: nearly all actives have a fitted effect of over 15% in size. An outline of the steps:
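Luminescence from One-Glo (30 min, room temperature) measured after PGC/ERR cells had 18 h at 37 C with pinned compound (23 nL in DMSO). Cells had been seeded at 2,000 per well and pre-incubated 6 h.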

The nature of test [13]: qHTS assay to identify small molecule antagonists of the estrogen related receptor signaling pathway with the pleiotropic PPARgamma coactivator (PGC) from Tox21 10K library (AID 1224841; call rule not given here; also: actives are mostly falling curves and most rising ones were filed inactive; nearly all actives have a fitted effect of over 50% in size; also: potency is read from the fitted curve at half-maximal effect; as to activity, negative = inhibition: series mostly up to about 92 µM). An outline of the steps: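 PGC/ERR cell line, 2,000 cells/well; 6 h pre-incubation 37 C/5% CO2; compounds (DMSO) pinned in; 18 h, 37 C; One-Glo, 30 min RT; luminescence.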

The structures appear in SMILES notation. Several values for one entry are separate records, joined by “and”; a condition that tells them apart may be missing. Equal values may be shown once. Records with an inconclusive call do not appear. Unmarked numbers belong to inactive results. Activity calls are given as the source filed them. Unless noted, calls follow the shape of the dose curve; as a rule, active = well fitted curve in the direction sought with a large enough effect in the repeat runs; inconclusive = weak or mixed curves; inactive = no such curve, though single readings can be large; an effect the other way counts as inactive or inconclusive.
% is scaled to controls: 0 for no effect and ±100 for the full control effect.

Chain of Luciferin 4-monooxygenase (Photinus pyralis) (P08659 whole entry, looked up): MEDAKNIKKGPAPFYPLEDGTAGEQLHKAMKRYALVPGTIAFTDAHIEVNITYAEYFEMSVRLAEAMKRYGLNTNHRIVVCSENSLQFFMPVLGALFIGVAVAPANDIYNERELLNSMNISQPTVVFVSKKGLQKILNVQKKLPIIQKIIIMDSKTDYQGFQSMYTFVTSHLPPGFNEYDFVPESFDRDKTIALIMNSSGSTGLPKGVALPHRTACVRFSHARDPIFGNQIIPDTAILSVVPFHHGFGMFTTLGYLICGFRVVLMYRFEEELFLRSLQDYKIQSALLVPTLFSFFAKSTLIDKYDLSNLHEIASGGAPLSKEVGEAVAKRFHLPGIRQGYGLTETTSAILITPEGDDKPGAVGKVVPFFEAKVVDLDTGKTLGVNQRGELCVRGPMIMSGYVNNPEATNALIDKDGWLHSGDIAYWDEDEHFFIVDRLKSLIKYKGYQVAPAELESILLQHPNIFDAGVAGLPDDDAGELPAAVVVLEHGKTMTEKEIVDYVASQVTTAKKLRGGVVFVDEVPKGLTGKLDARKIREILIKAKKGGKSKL
Chain of Nuclear receptor subfamily 1 group I member 3 (Homo sapiens) (Q14994 whole entry, looked up): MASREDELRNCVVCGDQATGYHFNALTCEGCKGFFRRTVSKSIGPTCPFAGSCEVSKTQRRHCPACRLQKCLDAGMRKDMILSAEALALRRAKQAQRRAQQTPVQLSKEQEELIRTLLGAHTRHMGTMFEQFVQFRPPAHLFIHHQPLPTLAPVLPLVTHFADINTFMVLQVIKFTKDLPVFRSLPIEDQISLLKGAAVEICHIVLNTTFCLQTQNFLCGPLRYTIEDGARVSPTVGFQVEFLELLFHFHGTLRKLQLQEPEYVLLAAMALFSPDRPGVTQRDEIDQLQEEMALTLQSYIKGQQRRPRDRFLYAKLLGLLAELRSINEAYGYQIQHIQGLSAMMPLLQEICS
Chain of Thyrotropin receptor (Homo sapiens) (P16473 whole entry, looked up): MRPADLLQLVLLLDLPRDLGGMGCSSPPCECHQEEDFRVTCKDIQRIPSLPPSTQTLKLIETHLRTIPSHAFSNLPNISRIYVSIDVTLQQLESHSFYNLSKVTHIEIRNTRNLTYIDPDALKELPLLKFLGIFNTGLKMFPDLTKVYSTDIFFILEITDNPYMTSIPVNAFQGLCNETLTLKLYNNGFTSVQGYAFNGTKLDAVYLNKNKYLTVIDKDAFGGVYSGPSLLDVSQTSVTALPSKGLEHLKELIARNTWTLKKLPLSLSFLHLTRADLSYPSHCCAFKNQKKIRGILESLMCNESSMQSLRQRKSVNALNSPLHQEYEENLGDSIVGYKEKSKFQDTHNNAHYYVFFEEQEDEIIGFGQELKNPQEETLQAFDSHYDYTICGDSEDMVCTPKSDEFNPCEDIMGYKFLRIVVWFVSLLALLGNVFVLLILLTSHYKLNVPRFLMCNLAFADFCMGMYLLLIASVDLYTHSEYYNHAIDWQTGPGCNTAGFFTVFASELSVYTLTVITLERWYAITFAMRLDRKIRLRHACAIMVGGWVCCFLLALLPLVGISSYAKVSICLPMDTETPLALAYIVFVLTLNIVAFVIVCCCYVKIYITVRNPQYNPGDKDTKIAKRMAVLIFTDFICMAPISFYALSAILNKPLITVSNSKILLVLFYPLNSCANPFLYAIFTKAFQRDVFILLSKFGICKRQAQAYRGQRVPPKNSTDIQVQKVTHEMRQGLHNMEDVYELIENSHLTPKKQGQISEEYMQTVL

Consider `Cc1cccc(OP(=O)(Oc2cccc(C)c2)Oc2cccc(C)c2)c1`, for which the Potency result in test [1], in test [2], in test [3], in test [4], in test [5] and in [6] was “inactive” each time. Besides, the Potency entry in test [7], in test [8] and in [10] was “inactive” each time. Further, in test [9], the Potency was 30.6 µM (active).

`CCS(=O)(=O)c1cccnc1S(=O)(=O)NC(=O)Nc1nc(OC)cc(OC)n1`: the Potency result in test [1], in [2], in test [3], in test [4], in test [5] and in [6] was “inactive” throughout. In addition, the Potency entry in test [7], in [8], in test [11], in test [12] and in test [10] was “inactive” each time. Moreover, the Potency in [9] is 54.5 µM (active).

Consider `Clc1ccc(Oc2ccccc2)cc1`, for which the Potency entry in [1], in test [2], in [3], in test [4], in test [5] and in [6] was “inactive” in each case. Also, the Potency entry in [7], in test [8], in test [9] and in test [11] was “inactive” throughout.

As to `Brc1c(Br)c(Br)c(Oc2c(Br)c(Br)c(Br)c(Br)c2Br)c(Br)c1Br`, the activity change, negative = cytotoxicity in test [1] was 2.64% [at 15.8 µM]; in test [2], 2.15% [at 19 µM]; in test [7], 5.53% [at 19 µM]. The figures for the activity, negative = inhibition in test [3], in test [8] and in [13] were -8.07% [at 19 µM], -4.8% [at 19 µM] and 39.4% [at 19 µM], respectively. Further, the viability change, negative = cytotoxic was 0.115% [at 19 µM] in test [4] and -2.08% [at 19 µM] in test [6]. Further, the activity change, negative = inhibition in [5] is 1.46% [at 23.6 µM]. The activation is -0.206% [at 19 µM] in [9], 1.27% [at 19 µM] in test [12] and -5.88% [at 19 µM] in [10].

On to `CC1(C)CN=C(NN=C(/C=C/c2ccc(C(F)(F)F)cc2)/C=C/c2ccc(C(F)(F)F)cc2)NC1`, for which the Potency in test [1] is 13.8 µM (active); in test [2], 43.3 µM (active); in test [3], 9.69 µM (active); in [4], 21.7 µM (active); in [6] it was 24.3 µM (active); in test [7], 21.7 µM (active). Moreover, the values for the Potency in test [8], in test [11] and in [13] were 19.3 µM (active), 17.2 µM (active) and 27.3 µM (active), respectively. For the same molecule, the Potency entry in test [5], in test [9], in test [12] and in test [10] was “inactive” in each case.

Take `ClC1=C(Cl)C2(Cl)C3C(Cl)C(Cl)CC3C1(Cl)C2(Cl)Cl` (centres undefined): the Potency is 21.8 µM (active) and 21.9 µM (active) in test [1]; 54.5 µM (active) in test [3]; 68.4 µM (active) in [4]; 3.05 µM (active) and 15.4 µM (active) in test [9]; 61.1 µM (active) in [11]; 60.9 µM (active) and 43.3 µM (active) in [13]. Further, the Potency result in test [2], in test [5], in test [6], in test [7] and in test [8] was “inactive” each time.

In the case of `CC(c1ccc(O)cc1)c1ccc(O)cc1`, the Potency result in test [1], in test [2], in test [3], in [4], in [6] and in test [7] was “inactive” in each case. Moreover, the Potency entry in test [8], in [11], in test [13], in [12] and in [10] was “inactive” in each case. Also, the Potency was 74.7 µM (active) and 44.8 µM (active) in [5]; 51.1 µM (active) and 30.6 µM (active) in [9].

For the molecule `Oc1ccc(C2(c3ccc(O)cc3)CCCCC2)cc1`, the Potency in test [1] was 36.8 µM (active); in test [3], 41 µM (active); in [4], 57.9 µM (active). Further, the Potency result in test [2] and in test [5] was “inactive” in each case.

Regarding `CCCCCCCCCCCCCCCCCCn1cc[n+](C)c1`, the Potency in test [1] is 10.9 µM (active); in [2], 48.3 µM (active); in [3], 21.6 µM (active); in test [4] it was 27.1 µM (active); in [6], 24.2 µM (active); in test [7] it was 17.1 µM (active). Besides, the Potency was 43 µM (active) in test [8], 30.5 µM (active) in test [11] and 24.2 µM (active) in test [13]. Further, the Potency result in test [5], in test [9] and in [10] was “inactive” in each case.

With `CC(C)CBr`, the Potency entry in test [1], in test [2], in test [3], in test [4], in test [5] and in [6] was “inactive” each time. Moreover, the Potency result in test [7], in test [8], in test [9], in test [12] and in test [10] was “inactive” throughout.
